Test results published in paper PMC4336329 (PLoS ONE, 2015).
Out of some 310,000 compounds screened, about 14,000 (4.5%) showed an effect of 50% or more. Effects have a minus sign here. The sample as a whole holds a higher share of strong results than the screen did.

Molecular target: human ether-à-go-go-related gene (hERG) potassium channel (human, UniProt Q12809)
Experiment: primary screen, population patch clamp on CHO cells stably expressing hERG; higher = less effect of the substance
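Further: peak tail current of the secondary pulse compared with the same well before compound.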

Sequence of human ether-à-go-go-related gene (hERG) potassium channel (Q12809 whole entry, looked up): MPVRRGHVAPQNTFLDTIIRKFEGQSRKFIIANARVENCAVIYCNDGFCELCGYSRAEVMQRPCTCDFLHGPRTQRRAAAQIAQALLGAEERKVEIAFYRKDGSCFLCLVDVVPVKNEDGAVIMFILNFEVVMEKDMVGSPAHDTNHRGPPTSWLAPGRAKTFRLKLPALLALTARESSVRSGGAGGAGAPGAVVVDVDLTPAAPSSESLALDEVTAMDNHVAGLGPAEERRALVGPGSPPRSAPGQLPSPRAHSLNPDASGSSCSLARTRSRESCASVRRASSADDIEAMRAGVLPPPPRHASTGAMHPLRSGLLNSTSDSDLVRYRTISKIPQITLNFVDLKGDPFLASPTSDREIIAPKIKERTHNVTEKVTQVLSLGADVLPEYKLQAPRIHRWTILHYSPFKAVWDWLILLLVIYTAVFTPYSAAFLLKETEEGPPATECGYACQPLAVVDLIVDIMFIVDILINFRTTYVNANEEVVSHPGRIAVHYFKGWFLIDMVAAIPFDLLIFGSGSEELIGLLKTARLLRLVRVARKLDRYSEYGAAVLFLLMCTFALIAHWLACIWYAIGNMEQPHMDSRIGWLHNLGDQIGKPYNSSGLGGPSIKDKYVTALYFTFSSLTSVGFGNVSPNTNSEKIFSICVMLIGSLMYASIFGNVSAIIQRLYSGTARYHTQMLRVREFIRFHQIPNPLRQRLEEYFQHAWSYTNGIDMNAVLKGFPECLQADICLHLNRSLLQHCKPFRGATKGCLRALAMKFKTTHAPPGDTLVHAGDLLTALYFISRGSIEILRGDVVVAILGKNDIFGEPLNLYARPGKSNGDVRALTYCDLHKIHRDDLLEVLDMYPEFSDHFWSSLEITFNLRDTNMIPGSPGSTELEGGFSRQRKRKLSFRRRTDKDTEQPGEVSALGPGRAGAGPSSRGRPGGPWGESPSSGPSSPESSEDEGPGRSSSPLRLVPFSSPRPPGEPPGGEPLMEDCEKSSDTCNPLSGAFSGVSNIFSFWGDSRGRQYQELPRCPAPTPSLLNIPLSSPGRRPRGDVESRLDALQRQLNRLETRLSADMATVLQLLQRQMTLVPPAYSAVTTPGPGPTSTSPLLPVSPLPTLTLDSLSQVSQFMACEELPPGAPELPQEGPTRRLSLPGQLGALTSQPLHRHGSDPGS

Row | Structure (SMILES) | hERG current change (%, negative = inhibition) at 10uM
1 | Cc1ccc2[nH]c3c(=O)n(CC(=O)N4CCN(C)CC4)ncc3c2c1 | -1.46%
2 | CC#CC(=O)N1CCC(C(=O)Nc2ccc(Oc3ccccc3)nc2)CC1 | 1.55%
3 | CCOc1cc(/C=C2\NC(=S)N(C)C2=O)ccc1OCc1ccc(C(=O)O)cc1 | 14.6%
4 | O=C(NCCCc1ccccc1)C1CCN(c2nnc(-n3cccc3)s2)CC1 | -27%
5 | CC(C)(C)c1nc(S(=O)(=O)c2ccc(Cl)cc2)c(N2CCOCC2)o1 | -14.2%
6 | CC(C)c1ccccc1NC(=O)COC(=O)Cc1c[nH]c2ccccc12 | 7.28%
7 | O=C(c1ccccc1[N+](=O)[O-])N1CCCN(C(=O)c2ccccc2[N+](=O)[O-])CC1 | -14.8%
8 | Cc1ccc(N2CC(C(=O)N3CCCc4ccccc43)CC2=O)cc1 (centres unmarked) | -18.8%
9 | COc1cccc(C(=O)Nc2ncc3c(n2)CC(c2ccc(OC)cc2OC)CC3=O)c1 (centres unmarked) | -17.3%
10 | Cc1cc(C(=O)NC2CCCN(Cc3ccc(Cl)cc3)C2)n(C)n1 (centres unmarked) | -16%
11 | O=S(=O)([O-])CCC[N+]1(CC#Cc2ccccc2)CCCCC1 | 33.8%
12 | CC(=O)N(C)C1(c2nnnn2CCOC(=O)Nc2cccc3ccccc23)CCCC1 | 0.969%
13 | O=C(N/N=C/c1cn(CC(=O)N2CCOCC2)c2ccccc12)c1cccnc1 | 16.3%
14 | COc1ccc(-c2ccoc2)cc1[C@H]1[C@H]2C=CC[C@@H](C)[C@@H]2C(=O)N1Cc1ccccc1 | 1.85%
15 | COC(=O)CCCC1=CC2=C(c3ccccc3)C(=O)C(C)(OC(=O)C3CCCC3)C(=O)C2=CN1Cc1ccco1 (centres unmarked) | -56.8%
16 | C/C(=N\Nc1ccccc1Cl)c1ccc(-n2ccnc2)cc1 | -7.1%
17 | CCCCCCCCCC[n+]1cccc(C(=O)N(CC)CC)c1.[Br-] | -0.215%
18 | COc1ccccc1Cn1c(=O)c2ccccc2n2c(SCc3csc(C)n3)nnc12 | -6.34%
19 | O=C1OCC/C1=C\c1ccc(O)cc1 | 12.3%
20 | COc1ccccc1CN1CCC(n2nccc2NC(=O)CCCc2ccccc2)CC1 | -85.2%
21 | COc1ccc(C(CNC(=O)c2ccc(OCc3ccccc3)cc2)N2CCOCC2)cc1 (centres unmarked) | -18.1%
22 | COc1ccccc1-c1cc(C(=O)NC(C)c2ccccc2)no1 (centres unmarked) | 9.56%

Row | Structure (SMILES) | hERG current change (%, negative = inhibition) at 10uM
23 | Cc1ccc(NC(=S)N(CCN(C)C)C(C)c2ccco2)cc1C (centres unmarked) | -44.3%
24 | CNC(=O)/C(C#N)=C/c1c(N2CC(C)OC(C)C2)nc2ccccn2c1=O (centres unmarked) | 1.43%
25 | Cc1ccc(C(=O)C2CCN(CC(=O)NCc3ccc(F)cc3)CC2)cc1 | -53.3%
26 | CCN=C(Nc1ccc(Cl)cc1)c1cccnc1 | -2.16%
27 | C=CCn1c(SCC(=O)c2ccc(NS(=O)(=O)c3ccccc3)cc2)nnc1-c1cccs1 | -19.5%
28 | CCCn1c(SCC(=O)Nc2nnc(C)s2)nnc1-c1ccoc1C | 3.4%
29 | COc1ccc(NC(=O)CCN2CCN(c3ccc(F)cc3)CC2)cc1 | -33%
30 | N#Cc1ccc(NC(=O)c2cc(S(=O)(=O)N3CCOCC3)ccc2N2CCCC2)cc1 | -80.4%
31 | CNC(=O)COC(=O)c1cc(-c2ccccc2)nn1-c1ccccc1 | -5.35%
32 | Cc1ccccc1NC(=O)c1ccc(CN2CCc3ccccc3C2)cc1 | -16.4%
33 | Cl.O=C1Cc2ccccc2Sc2cc(OCCCN3CCCCC3)ccc21 | -69.8%
34 | CC(NC(=O)/C(=C\c1cccc([N+](=O)[O-])c1)NC(=O)c1ccco1)C(=O)O (centres unmarked) | 39.2%
35 | COc1ccc(CCC(=O)Nc2cccc(Cl)c2)cc1 | -1.25%
36 | CCCCCN(C(=O)CCC(=O)OCC(=O)c1cccc(OC)c1)c1c(N)n(CCCC)c(=O)[nH]c1=O | -64.6%
37 | CCOC(=O)c1[nH]c2c(c1C)C(=O)CC(c1ccc(OC)c(OC)c1)C2 (centres unmarked) | -9.84%
38 | CC(C)(C)OC(=O)N1CC(O)CC1C(=O)OCC(=O)c1ccc(Cl)cc1 (centres unmarked) | -16.4%
39 | O=C(NCc1ccccc1)C1=C[C@@H](c2coc3ccccc3c2=O)C[C@@H](OCCCCO)O1 | -83.1%
40 | COc1cccc(CN2CCN(CC(=O)Nc3ccccc3Cl)CC2)c1 | -72%
41 | CN1CCN(CC(=O)Nc2c(C#N)cnn2-c2ccccc2)CC1 | 12.1%
42 | COc1ccc(C(=O)c2sc(Nc3ccccc3)nc2N)cc1 | 18.1%
43 | O=C(CCS(=O)(=O)c1ccc(Br)cc1)N1CCN(c2ccc(Cl)cc2)CC1 | -9.11%
44 | Cc1ccc(CN2C3=NCCCN3c3ccccc32)cc1.Cl | -61.2%

Row | Structure (SMILES) | hERG current change (%, negative = inhibition) at 10uM
45 | Cc1cc(Cn2nnc3ccccc32)c(O)c(C(C)(C)C)c1 | 19.3%
46 | CC1CCCC(C)N1C(=O)C1CC(c2ccc(F)cc2)=NO1 (centres unmarked) | -7.79%
47 | Cc1oc(-c2cccc(F)c2)nc1CN1CCCCC1CCc1ccccn1 (centres unmarked) | -91.5%
48 | CCN(CC)CCNC(=O)c1cn(CC)c2ccc(S(=O)(=O)N3CCOCC3)cc2c1=O | 14.6%
49 | c1csc(-c2nc3ccccn3c2NC2CCCCC2)c1 | 8.81%
50 | COc1cc(NC(C)=O)c2ncccc2c1[N+](=O)[O-] | -5.4%
51 | O=C(O)c1cc(-c2ccccc2)nn1CC1CC(c2cccnc2)=NO1 (centres unmarked) | 6.86%
52 | O=C(NCCCN1CCOCC1)c1cccc(S(=O)(=O)N2CCN(c3ccccc3)CC2)c1 | -71.8%
53 | Cc1cccc(NC(=O)c2cc([N+](=O)[O-])ccc2N2CCCCC2)n1 | -35.1%
54 | O=C1CC(=O)C(n2cncn2)C(c2ccc(Cl)cc2Cl)C1 (centres unmarked) | 7.83%
55 | Cc1cccc(NC(=O)CN2CCN(C(=O)c3cncn3-c3ccc(F)cc3)CC2)c1C | -60.9%
56 | COc1ccc(Nc2ncnc3ccc([N+](=O)[O-])cc23)c(OC)c1 | -0.867%
57 | CCN(CC)C(=O)COc1ccc(-c2ccccc2)cc1 | -36%
58 | Cc1ccc2c(CC(=O)NC3CCS(=O)(=O)C3)coc2c1C (centres unmarked) | 1.78%
59 | CCN1CCN(CCNC(=O)c2ccc3nc(-c4cccc(C)c4)c(-c4cccc(C)c4)nc3c2)CC1 | -73.9%
60 | CCC1CCCCN1C(=O)c1ccc(OC2CCN(Cc3ccccn3)CC2)cc1 (centres unmarked) | 5.27%
61 | CN(C(=O)CSc1nnc(Cc2ccccc2F)n1N)C1CCS(=O)(=O)C1 (centres unmarked) | 9.76%
62 | N#Cc1nc(Cc2ccccc2)oc1N1CCC(Cc2ccccc2)CC1 | 24.5%
63 | O=C(NCc1ccc(F)cc1)c1cccc(S(=O)(=O)N2CCOCC2)c1 | -25.4%
64 | C=CCn1c(=O)c(C(=O)NCc2ccccc2)c(O)c2ccccc21 | 15.4%
65 | CCN1CCN(CCCNC(=O)Cn2nc(C)n3nc(-c4ccccc4)cc3c2=O)CC1 | -11.1%
66 | CS(=O)(=O)Nn1cnc2ccccc2c1=O | 10.7%

Row | Structure (SMILES) | hERG current change (%, negative = inhibition) at 10uM
67 | COc1ccc(N2CCN(Cc3cc4c(cc3O)CCC4)CC2)cc1 | -12.4%
68 | CC(=O)c1nn(-c2ccccc2)cc1C(=O)c1ccc(C)cc1 | 3.72%
69 | CCOc1cc2[nH]c(=O)n(CCCN3CCCC3=O)c(=O)c2cc1OCC | -6.1%
70 | O=C(CN1CCN(c2ncc(C(F)(F)F)cc2Cl)CC1)Nc1ccc2c(c1)OCO2 | -37.7%
71 | CC(C)(C)c1cc(NC(=O)CSc2nnc(N)s2)n(-c2ccccc2)n1 | -29.1%
72 | Cc1cccc(NC(=O)CN2CCN(C(=O)c3oc4c(Cl)cccc4c3C)CC2)c1C | -43.6%
73 | Cc1ccc(NC(=O)Nn2cnnc2)c(C)c1 | 1.62%
74 | CC(OC(=O)c1ccccc1C(=O)N(C)c1ccccc1)C(=O)Nc1ccccc1[N+](=O)[O-] (centres unmarked) | -45.5%
75 | CCCCn1c(=O)[nH]c(=O)c2c1nc(-c1ccc(-c3ccccc3)cc1)n2C | 20.2%
76 | Cc1ccc(-n2cc(CNCCCn3cccn3)c(-c3cccc(C)c3)n2)cc1 | -71.6%
77 | C=C(C)Cn1c(-c2ccccc2)nc2ccccc21 | -64.9%
78 | O=C(Nc1ccc(CN2CCOCC2)cc1)c1ccc(N2CCCC2)c([N+](=O)[O-])c1 | -21.4%
79 | OCC[C@@H]1C[C@H](O)[C@@H](O)[C@]2(CCCCO2)O1 | 21.2%
80 | O=C(COC(=O)CC1CC2CCC1C2)NC(=O)NCc1ccco1 (centres unmarked) | -4.89%
81 | OC1C2(Cc3ccccc3)CN3CCN(C2)CC1(Cc1ccccc1)C3 (centres unmarked) | -1.47%
82 | CCN(CC(=O)NCc1ccc(Cl)cc1)C(=O)c1cc(S(=O)(=O)NCc2ccccc2)ccc1C | -25.6%
83 | CCOC(=O)C(NC(=O)C1CCCN1C(=O)OCc1ccccc1)C(=O)OCC (centres unmarked) | -0.938%
84 | O=[N+]([O-])c1ccc2c(c1)nc1n2CCSC1 | -19.2%
85 | CCCn1c(N2CCC(Cc3ccccc3)CC2)nc2c1c(=O)[nH]c(=O)n2C | -51.2%
86 | Cn1nc(C(=O)N2CCN(c3ccccc3F)CC2)c2c1-c1ccccc1S(=O)(=O)C2 | -21.2%
